Test results taken from the antibiotic and cytotoxicity screens of Wong et al. (2023).
Screen size: about 39,000 compounds; about 1,500 (3.8%) were called active. The list comes from a sample in which actives are over-represented; it also holds similar structures and randomly drawn compounds.

What follows are compounds tested on HSkMC (human skeletal muscle cells) (assay: cytotoxicity call (relative viability < 0.9)). Conditions: 10 µM.

Compound	cytotoxicity call
O=C1NCc2ccccc21	inactive
C[C@@H]1CCCCO[C@@H](CN(C)Cc2ccc3c(c2)OCO3)[C@@H](C)CN([C@@H](C)CO)C(=O)c2cc(NC(=O)Cc3ccccc3)ccc2O1	inactive
C=CCC[C@H](Cc1ccc(F)cc1)C(=O)O[C@H](CNC(=O)[C@H](CC=C)CC(=O)N(CCO)Cc1ccccc1)c1ccccc1	inactive
CC1(C)C(=O)NCCN1C(=O)c1ccco1	inactive
Cc1noc(C)c1NC(=O)Nc1ccc2c(c1)C(=O)N([C@@H](C)CO)C[C@H](C)[C@@H](CN(C)C(=O)Nc1cccc3ccccc13)OCCCC[C@H](C)O2	inactive
C[C@@H]1CN([C@@H](C)CO)C(=O)c2cc(NS(=O)(=O)c3ccc(F)cc3)ccc2O[C@@H]1CN(C)Cc1ccc(Cl)c(Cl)c1	inactive
C[C@@H]1CCCCO[C@H](CN(C)Cc2ccc(Cl)c(Cl)c2)[C@H](C)CN([C@@H](C)CO)C(=O)c2cc(NS(=O)(=O)c3ccccc3)ccc2O1	active
C[C@H]1CN([C@@H](C)CO)C(=O)c2cc(NC(=O)Nc3ccc(C(F)(F)F)cc3)ccc2O[C@H]1CN(C)Cc1ccc(C(F)(F)F)cc1	active
C[C@H](CO)N1C[C@H](C)[C@H](CN(C)Cc2ccc(C(F)(F)F)cc2)OCCCC[C@H](C)Oc2ccc(NC(=O)Nc3ccc(F)cc3)cc2C1=O	inactive
COc1ccc(NC(=O)N(C)C[C@H]2OCCCC[C@H](C)Oc3ccc(NC(=O)Nc4ccc(C(F)(F)F)cc4)cc3C(=O)N([C@@H](C)CO)C[C@@H]2C)cc1	inactive
COc1cc2nc(N3CCCN(Cc4ccccc4)CC3)nc(Nc3ccc(F)c(Cl)c3)c2cc1OC	active
Cn1c(N)c(C(=O)c2ccco2)c(=O)n(C)c1=O	inactive
COc1ccc([Si](C)(C)[C@H]2[C@H](CCO)O[C@@]3(C(=O)N(Cc4ccccc4)c4ccc(N(C=O)c5ccccc5)cc43)[C@@H]2C)cc1	inactive
C[C@H](CO)N1C[C@H](C)[C@@H](CN(C)C(=O)NC2CCCCC2)Oc2c(NC(=O)C3CC3)cccc2C1=O	inactive
O=C(C[C@H]1CC[C@@H]2[C@H](COC[C@H](O)CN2C(=O)Nc2ccc(Cl)c(Cl)c2)O1)NCc1ccc(Cl)c(Cl)c1	inactive
O=C1O[C@@H](c2ccccc2)[C@@H](c2ccccc2)N2[C@@H](c3ccc(O)cc3)[C@]3(C(=O)Nc4ccccc43)[C@@H](C(=O)NC[C@H](O)c3ccccc3)[C@H]12	inactive
O=C(NCCN1CCOCC1)c1ccccn1	inactive
Cc1ccc(NC(=O)c2ccc(CN3CC[C@H](N(C)C)C3)c(C(F)(F)F)c2)cc1Nc1nccc(-c2cncnc2)n1	active
C[C@@H]1CN([C@H](C)CO)C(=O)c2cc(N(C)C)ccc2O[C@@H](C)CCCCO[C@H]1CN(C)Cc1ccc(C(=O)Nc2ccccc2N)cc1	inactive
C[C@@H]1CN([C@H](C)CO)C(=O)c2cc(NC(=O)Cc3ccccc3)ccc2O[C@H]1CN(C)Cc1ccc(Oc2ccccc2)cc1	inactive
C[C@@H]1CN([C@H](C)CO)C(=O)c2cc(NS(=O)(=O)c3ccccc3)ccc2O[C@@H]1CN(C)S(C)(=O)=O	inactive
C[C@@H]1CN([C@@H](C)CO)C(=O)c2cc(NC(=O)Nc3ccccc3)ccc2O[C@@H]1CN(C)Cc1ccc(C(F)(F)F)cc1	inactive

Compound	cytotoxicity call
COc1cccc(NC(=O)N(C)C[C@H]2Oc3cc(C#Cc4ccncc4)ccc3S(=O)(=O)N([C@@H](C)CO)C[C@H]2C)c1	inactive
O=C(NC1CCCCCCC1)c1ccccc1-c1ccccc1	inactive
COc1ccc(CN(C)C[C@H]2OCCCC[C@H](C)Oc3ccc(NC(=O)Nc4cccc5ccccc45)cc3C(=O)N([C@@H](C)CO)C[C@@H]2C)cc1	inactive
C[C@@H]1CN([C@H](C)CO)C(=O)c2cc(NC(=O)Nc3ccc(C(F)(F)F)cc3)ccc2O[C@@H](C)CCCCO[C@@H]1CN(C)C(=O)c1ccccc1	active
C[C@H]1CN([C@@H](C)CO)C(=O)c2cc(NS(C)(=O)=O)ccc2O[C@@H]1CN(C)S(=O)(=O)c1ccc(Cl)cc1	inactive
C[C@@H]1CN([C@@H](C)CO)C(=O)c2cc(NC(=O)Nc3ccccc3)ccc2O[C@H]1CN(C)C(=O)Nc1ccc(C(F)(F)F)cc1	inactive
Nc1nc(F)nc2c1ncn2[C@@H]1O[C@H](CO)[C@@H](O)[C@H]1O	active
C[C@@H]1CN([C@@H](C)CO)C(=O)c2cc(NC(=O)Nc3ccc(F)cc3)ccc2O[C@@H]1CN(C)CC1CCCCC1	inactive
C[C@@H]1CN([C@H](C)CO)C(=O)c2cc(NC(=O)Nc3cccc4ccccc34)ccc2O[C@@H](C)CCCCO[C@@H]1CN(C)S(=O)(=O)c1ccc(F)cc1	inactive
C[C@@H]1CN([C@@H](C)CO)C(=O)c2cc(NC(=O)Nc3ccccc3)ccc2O[C@H]1CN(C)Cc1ccc(C(F)(F)F)cc1	active
COc1ccc(NC(=O)Nc2ccc3c(c2)C(=O)N([C@@H](C)CO)C[C@H](C)[C@H](CN(C)Cc2ccc4c(c2)OCO4)OCCCC[C@@H](C)O3)cc1	inactive
C[C@@H]1CN([C@H](C)CO)C(=O)c2cc(NC(=O)Cc3ccccc3)ccc2O[C@@H](C)CCCCO[C@@H]1CN(C)S(=O)(=O)c1cccs1	inactive
CCCCn1c(SCC(N)=O)nc2c1c(=O)n(C)c(=O)n2C	inactive
C[C@@H]1CCCCO[C@H](CN(C)C(=O)Nc2ccccc2)[C@@H](C)CN([C@@H](C)CO)C(=O)c2cc(NC(=O)Cc3ccccc3)ccc2O1	inactive
COc1ccc(S(=O)(=O)Nc2ccc3c(c2)C(=O)N([C@@H](C)CO)C[C@H](C)[C@H](CN(C)C(=O)NC2CCCCC2)OCCCC[C@H](C)O3)cc1	inactive
C[C@H](CO)N1C[C@H](C)[C@H](CN(C)C(=O)c2ccc(N3CCN(C)CC3)cc2)OCc2cn(nn2)CCCC1=O	inactive
COc1ccc(S(=O)(=O)N(C)C[C@H]2OCCCC[C@@H](C)Oc3ccc(NC(=O)c4ccccc4)cc3C(=O)N([C@H](C)CO)C[C@@H]2C)cc1	inactive
NCc1cn(-c2ccccc2)nc1C12CC3CC(CC(C3)C1)C2	active
COCC#Cc1ccc([C@@H]2[C@H]3CN(C(=O)CN4CCOCC4)CC(=O)N3[C@H]2CO)cc1	inactive
OC[C@H]1CC[C@@H]2O[C@H](CCc3ccc(C#CCc4ccccc4)cc3)[C@H](n3cc(-c4ccccc4)nn3)C[C@@H]2O1	active
NS(=O)(=O)c1ccc(N2CCCC2=O)cc1	inactive
COC(=O)c1c2oc(c1C(=O)OC)C(=O)N[C@H](Cc1ccccc1)Cn1cc(nn1)[C@@H](Cc1ccccc1)NC(=O)N[C@H](COC(=O)NCCCCCC(=O)NO)CC2	inactive
